In PubChem BioAssay (NCATS):
Results filed as inconclusive are left out. Where a structure was tested more than once in an assay, its records may differ in their call. Activity calls are given as the source filed them. Unless noted, the call rests on the fitted dose curve; in most records, active means well fitted curve in the direction sought with a large enough effect; inconclusive means small, poorly fitted or top-dose-only effect, or another doubt; inactive means no such curve, though single readings can be large; an effect the other way counts as inactive or inconclusive.

Key:
[1] = Primary qHTS for small molecule stabilizers of the endoplasmic reticulum resident proteome: Secreted ER Calcium Modulated Protein (SERCaMP) assay (AID 1508630)
How it was run: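 The SH-SY5Y reporter protocol was run at 3 concentrations up to 38.3 uM (primary) or 11 concentrations (follow-up): 16 h compound, 100 nM thapsigargin for 4 h, then extracellular luciferase luminescence.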

[2] = A High-Content qHTS Against Drug Library for the Identification of Small Molecules that Inhibit DYT1 Early Onset Primary Dystonia-Associated Cell Pathology (AID 1645839; calls by dose curve; further: potency means the concentration at half of the fitted maximal effect)
How it was run: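 High-content imaging quantified EGFP-TorsinA mislocalization in HEK293-derived cells inducibly expressing DYT1 mutant torsinA, after 48 h exposure to compound given together with tetracycline induction. Cell count served as a toxicity channel alongside %pathology.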

[3] = target: Cytochrome P450 2D6 (Homo sapiens) (UniProt P10635); experiment: Cytochrome P450 family 2 subfamily D member 6 (CYP2D6) small molecule antagonists: luciferase biochemical (cell-free) qHTS assay (AID 1645840; active means well fitted curve in the direction sought with a large enough effect in the repeat runs; an effect the other way counts as inactive or inconclusive; further: nearly all actives have a fitted effect of over 55% in size; further: potency means the concentration at half of the fitted maximal effect)
Sequence of Cytochrome P450 2D6 (Homo sapiens) (P10635 whole entry, looked up): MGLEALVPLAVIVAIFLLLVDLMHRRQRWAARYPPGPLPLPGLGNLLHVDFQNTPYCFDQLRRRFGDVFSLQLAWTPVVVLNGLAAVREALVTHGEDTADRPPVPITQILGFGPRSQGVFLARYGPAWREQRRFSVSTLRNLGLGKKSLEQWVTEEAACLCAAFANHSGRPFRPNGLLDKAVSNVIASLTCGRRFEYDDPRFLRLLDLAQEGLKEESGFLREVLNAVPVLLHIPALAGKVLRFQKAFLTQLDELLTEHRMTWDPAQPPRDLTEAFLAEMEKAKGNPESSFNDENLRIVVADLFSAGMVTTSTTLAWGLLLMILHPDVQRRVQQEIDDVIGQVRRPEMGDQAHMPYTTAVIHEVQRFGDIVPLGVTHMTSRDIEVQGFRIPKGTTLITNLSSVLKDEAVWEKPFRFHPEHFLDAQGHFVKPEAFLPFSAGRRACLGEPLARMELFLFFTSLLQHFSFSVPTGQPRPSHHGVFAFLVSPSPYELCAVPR
How it was run: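 P450-Glo CYP2D6 system: proluciferin substrate converted by enzyme to luciferin, read by luminescence proportional to activity. Enzyme-substrate mix with compound 10 min at room temperature, then NADPH regeneration 1 h before detection reagent.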

[4] = target: Cytochrome P450 2C9 (Homo sapiens) (UniProt P11712); experiment: Cytochrome P450 family 2 subfamily C member 9 (CYP2C9) small molecule antagonists: luciferase biochemical (cell-free) qHTS assay (AID 1645842; active means well fitted curve in the direction sought with a large enough effect in the repeat runs; an effect the other way counts as inactive or inconclusive; further: nearly all actives have a fitted effect of over 55% in size; further: potency means the concentration at half of the fitted maximal effect)
Sequence of Cytochrome P450 2C9 (Homo sapiens) (P11712 whole entry, looked up): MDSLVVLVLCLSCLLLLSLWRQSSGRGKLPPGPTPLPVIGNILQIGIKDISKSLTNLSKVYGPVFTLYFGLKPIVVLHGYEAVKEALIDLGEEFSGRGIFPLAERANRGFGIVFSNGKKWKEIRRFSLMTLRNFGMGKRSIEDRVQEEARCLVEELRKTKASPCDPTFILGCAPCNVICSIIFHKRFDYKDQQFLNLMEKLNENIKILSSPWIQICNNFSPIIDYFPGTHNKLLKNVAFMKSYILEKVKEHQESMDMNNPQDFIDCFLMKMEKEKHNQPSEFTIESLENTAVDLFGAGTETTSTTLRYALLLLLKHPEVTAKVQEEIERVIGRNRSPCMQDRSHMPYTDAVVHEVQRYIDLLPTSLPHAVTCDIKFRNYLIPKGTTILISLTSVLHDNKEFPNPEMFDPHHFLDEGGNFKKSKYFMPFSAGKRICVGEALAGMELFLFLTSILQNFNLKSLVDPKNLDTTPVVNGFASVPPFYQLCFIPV
How it was run: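 P450-Glo CYP2C9 system: proluciferin substrate with enzyme in mix containing 0.4% BSA, 10 min at room temperature, then NADPH regeneration solution added and incubated 1 h at 37C. Detection reagent stopped reaction; luminescence read after 20 min as RLU.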

Papain (Carica papaya) = Papain (Carica papaya) (UniProt P00784); experiment: Primary qHTS assay for inhibitors of the protease papain (AID 1645873);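 further: papain turnover of Z-FR-AMC read as the AMC fluorescence gain over 10 min; series mostly up to about 50 µM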
Sequence of Papain (Carica papaya) (P00784 whole entry, looked up, the tested form may be a part): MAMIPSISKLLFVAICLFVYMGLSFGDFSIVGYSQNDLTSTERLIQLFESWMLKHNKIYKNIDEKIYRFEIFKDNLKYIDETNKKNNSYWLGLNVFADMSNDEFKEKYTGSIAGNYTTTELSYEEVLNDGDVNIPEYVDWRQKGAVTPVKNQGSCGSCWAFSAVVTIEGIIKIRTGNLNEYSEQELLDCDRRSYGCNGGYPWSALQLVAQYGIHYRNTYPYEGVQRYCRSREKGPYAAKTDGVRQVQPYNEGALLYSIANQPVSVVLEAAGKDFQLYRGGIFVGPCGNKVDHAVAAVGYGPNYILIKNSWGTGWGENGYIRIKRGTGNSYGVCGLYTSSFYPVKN

[5] = Primary qHTS for inhibitors of nuclear receptor binding SET domain protein 2 (NSD2) in an isogenic RCH-ACV NSD2 p.E1099K mutant (9B) (AID 1645876); further: nearly all actives have a fitted effect of over 70% in size
[6] = Primary qHTS for inhibitors of nuclear receptor binding SET domain protein 2 (NSD2) in an RCH-ACV wild type WT cells (2C) (AID 1645877); further: nearly all actives have a fitted effect of over 70% in size
[7] = NCATS anti-infectives library activity on HEK293 viability as a counter-qHTS vs the C. elegans viability qHTS (AID 1745854)
How it was run: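 Cytotoxicity counter-screen to a worm viability qHTS: CellTiter-Glo luminescence read 10 min after reagent addition. Compounds (final up to 41.7 uM, a 1:5 dilution series) incubated 24 hr at 37C with 1,500 HEK293 cells per well; digitonin control.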

Measured: Potency

N#C[C@H]1C[C@H]2C[C@@H]2N1C(=O)[C@@H](N)C12CC3CC(CC(O)(C3)C1)C2
inactive: [1] | [2] | [3] | [4]

C[N+](C)(C)CCCCCC[N+](C)(C)C
not listed: [7]
inactive: all other assays above

CC(=O)N[C@@H](CS)C(=O)O
inactive: all assays above

CN1C[C@H]2c3ccccc3Oc3ccc(Cl)cc3[C@@H]2C1
inactive: [1] | [4]
active: [2] 11.2 µM | [3] 0.0062 µM

CCC(=O)O[C@]1(C(=O)CO)CC[C@H]2[C@@H]3CCC4=CC(=O)CC[C@]4(C)[C@@H]3CC[C@@]21C
inactive: [1]

NCCS
not listed: [7]
inactive: all other assays above

O=C(O)c1cc(-c2ccccc2)nc2ccccc12
inactive: [1] | [2] | [3] | [5]
27 µM (active) and inactive: [4]

CC(=NNC(=S)N1CCC1)c1ccccn1
inactive: [1]

CC(C)(C)C(=O)Oc1ccc2c(c1)nc(NC(=O)c1cccc([N+](=O)[O-])c1)n2CCCO
inactive: [1]

O=C1NC(=O)C(=Cc2ccc3c(c2)OC(F)(F)O3)S1
inactive: [1]

Clc1ccc(Cn2c(CN3CCCC3)nc3ccccc32)cc1
inactive: [1] | [2] | Papain (Carica papaya)
active: [3] 0.309 µM | [4] 12.3 µM

Cc1ccc(/C=N/NC(=O)c2ccccc2Oc2ccccc2)o1
inactive: [1]

CC1(C)O[C@H]2C[C@@H]3[C@H]4CCC5=CC(=O)C=C[C@]5(C)[C@@]4(F)[C@@H](O)C[C@]3(C)[C@]2(C(=O)CO)O1
inactive: [1]

O=C(NCCN1CCOCC1)c1ccc(Cl)cc1
active: [3] 9.77 µM
not listed: [7]
inactive: all other assays above

CCN(CC)C(=O)c1ccc(O)c(OC)c1
not listed: [7]
inactive: all other assays above

CCOC1OC(=O)C[C@H]1NC(=O)[C@@H]1CCCN1C(=O)[C@@H](NC(=O)c1ccc(N)c(Cl)c1)C(C)(C)C (stereo not given in full)
inactive: [1]

CCCCC1C(=O)N(c2ccccc2)N(c2ccccc2)C1=O
active: [4] 8.71 µM
not listed: [6] | [7]
inactive: all other assays above

CN1[C@@H]2CCC[C@@H]1CC(NC(=O)c1nn(C)c3ccccc13)C2 (stereo not given in full)
inactive: [1]

N#CC1(c2ccc(NC(=O)c3cccnc3NCc3ccncc3)cc2)CCCC1
inactive: [1]

OC[C@@H](O)[C@H](O)[C@H](O)[C@@H](O)CO
not listed: Papain (Carica papaya) | [7]
inactive: all other assays above
